Measurements from PubChem BioAssay AID2315 (National Center for Advancing Translational Sciences (NCATS), 2010).
Where “and” joins values, the source holds several entries; their conditions need not be identical. Identical values can stand only once. Among all 290,000 compounds or so, about 27,000 (9.3%) were called active. What follows is part of a selection rich in actives, with near analogues and random picks from the rest. Values without a mark were called inactive. No stated cut-off is given here; in the data, active means inhibition mostly above about 28% (no sharp cut-off); inactive means mostly below about 43%.

Assay: A qHTS for Small Molecule Inhibitors of Shiga Toxin; on inhibition: 0% is about no effect
Details: Vero cells, Shiga toxin protein synthesis inhibition reporter; at 38.7 µM, active compounds read high

| Structure (SMILES) | inhibition |
| --- | --- |
| COc1cccc(NC(=O)CS(=O)(=O)c2cn(CC(=O)N3CCOCC3)c3ccccc23)c1 | -10.3% |
| CCCCNC(=O)N(O)C1N(/N=C/c2ccc(N(C)C)cc2)C(=S)SC1(C)C (stereo unspecified) | -5.76% |
| Cc1c(C)c(C)c(S(=O)(=O)NCCc2ccccn2)c(C)c1C | -12.6% |
| COc1ccc(NC(=O)c2cc([N+](=O)[O-])ccc2NC(=O)CNC2CCCCC2C)c(OC)c1 (stereo unspecified) | 7.27% |
| Cc1cc(C)cc(N(CC(=O)NC2CCCC2)C(=O)CCC(=O)Nc2cc(C)on2)c1 | -3.5% |
| Cc1ccc(S(=O)(=O)N2CCC(C(=O)NCC3CCCO3)CC2)cc1 (stereo unspecified) | -25.2% |
| O=S(=O)(NCC1CN(S(=O)(=O)c2ccc3c(c2)OCCO3)C1)c1c(F)cccc1F | -12.4% |
| Cc1ccc2c(c1)c1ncn(Cc3ccc(F)cc3)c(=O)c1n2C | -13.4% |
| CC[C@H](C)[C@H](NC(=O)[C@H](CCCNC(=N)N)NC(=O)[C@H](CCCNC(=N)N)NC(=O)[C@H](CC(C)C)NC(=O)[C@H](Cc1ccccc1)NC(=O)CNC(=O)CNC(=O)[C@@H](N)Cc1ccc(O)cc1)C(=O)N[C@@H](CCCNC(=N)N)C(=O)N1CCC[C@H]1C(=O)N[C@@H](CCCCN)C(=O)N[C@@H](CC(C)C)C(=O)N[C@@H](CCCCN)C(=O)N[C@@H](Cc1c[nH]c2ccccc12)C(=O)N[C@@H](CC(=O)O)C(=O)N[C@@H](CC(N)=O)C(=O)N[C@@H](CCC(N)=O)C(=O)O | -7.4% |
| CCOc1ccccc1NS(=O)(=O)c1cc2c3c(c1)C(C)C(=O)N3CCC2 (stereo unspecified) | -4.9% |
| O=C(O)C1CC=CCC1C(=O)NCCc1ccccc1 (stereo unspecified) | 5.17% |
| COc1ccc(C(=O)Nc2sc(C)c(C)c2CN2CCOCC2)cc1 | 82.5% (active) |
| CCOCCCN1C(=O)C2C(C(=O)Nc3ccc(OCC)cc3)C3C=CC2(O3)C1C(=O)NC1CCCCC1 (stereo unspecified) | -6.78% |
| CC1CCCC(NC(=O)c2cccc(N3CCCC3=O)c2)C1C (stereo unspecified) | 87.5% (active) |
| CC(C)(C)C(=O)c1cnc(Nc2ccccc2)s1 | 87% (active) |
| C=CCc1ccccc1OCC(O)CN1CCN(CCO)CC1 (stereo unspecified) | -5.91% |
| Cc1ccc(NC(=O)CN(C)C(=O)COC(=O)C(C)(C)Oc2ccc(Cl)cc2)cc1 | -9.8% |
| CCNC(=O)c1sccc1-n1cccc1 | -7.99% |
| c1ccc(-c2cc(-c3ccccc3)[nH]n2)cc1 | 129% (active) |
| COc1ccc(CN2CCc3nc(Nc4ccccc4)ncc3C2)c(OC)c1OC | 3.91% |
| O=C1OCCN1C(=O)[C@H]1[C@H](c2ccc(Cl)cc2)C(c2cccc(Cl)c2)=NN1c1ccc(Br)cc1 | inactive |
| Cc1ccc(NC(=O)CN2CCC(C(N)=O)CC2)cc1[N+](=O)[O-] | 26% |
| O=C(c1cnn(-c2ccc(Cl)cc2)c1)c1ccccc1O | 59.4% (active) |

| Structure (SMILES) | inhibition |
| --- | --- |
| CCOc1ccccc1N1CCN(C(=O)c2ccc3[nH]c(C)c(C)c3c2)CC1 | -2.3% |
| CC(=O)c1cccc(NC(=O)COc2ccc(S(=O)(=O)N3CCOCC3)cc2)c1 | -10.1% |
| CC(=O)Nc1ccc(NC(=O)CSc2nnnn2-c2ccccc2F)cc1 | 61.1% |
| CC12CN3CCN(CC(C3)/C1=N\NC(=O)c1ccccc1N)C2 | 60.8% (active) |
| CCC(C)(C)NC(=O)CN(C(=O)CCC(=O)Nc1nccs1)c1ccc2c(c1)OCO2 | -6.38% |
| O=C(CSc1nc(Nc2ccccc2)nc(N2CCOCC2)n1)Nc1cc(Cl)ccc1O | -4.02% |
| Clc1cc(NC2CCCCC2)ncn1 | -10.3% |
| Cc1cc(S(=O)(=O)N2CCOCC2)ccc1OCC(=O)N1CCOCC1 | 26.1% |
| CCCc1cc(=O)n2[nH]c(C)c(-c3ccc(Cl)cc3)c2n1 | -5.47% |
| C=C1CCN(C(CC(C)C)C(=O)N2CCOCC2)S(=O)(=O)c2ccccc21 (stereo unspecified) | -4.26% |
| CCOC(=O)C1CCN(S(=O)(=O)c2c(C)noc2C)CC1 | 30.7% |
| O=C(CCC(=O)n1ncc2ccccc21)NCc1ccccc1Cl | -2.08% |
| CC1(C(=O)O)CCC(C(=O)Nc2ccc(Cl)c(Cl)c2)C1(C)C (stereo unspecified) | -2.66% |
| COc1cc(CNCc2ccc3c(c2)OCO3)c([N+](=O)[O-])cc1OC | 16.9% |
| CCOC(=O)C1(Cc2ccccc2C)CCCN(S(C)(=O)=O)C1 (stereo unspecified) | -1.22% |
| O=C(Nc1cccc(Cl)c1)C1CCCN(c2cnccn2)C1 (stereo unspecified) | -10.4% |
| CCc1ccc(NC(=O)N2CCN(c3ccccc3)CC2)cc1 | 20.1% |
| CCC(C)NC(=O)c1ccc(N2CCC3(CC2)OCCO3)c([N+](=O)[O-])c1 (stereo unspecified) | 50.1% (active) |
| CCC1C/C(=C/c2cccs2)C(=O)/C(=C/c2cccs2)C1 (stereo unspecified) | -3.18% |
| C#CCNc1ccc(C(=O)OCC)cc1 | 58.3% (active) |
| COc1ccc(N2C(=O)c3ccccc3NC2c2ccc(OC)c(CN3CCOCC3)c2)cc1 (stereo unspecified) | 64% (active) |
| CC1CC(C)CN(C(=O)CSc2ccsc2[N+](=O)[O-])C1 (stereo unspecified) | 63.3% (active) |
| Cc1c(NC(=O)CSCc2ccccc2)cccc1C(=O)O | 31.3% |

| Structure (SMILES) | inhibition |
| --- | --- |
| CCN(CC)CCNCC(=O)Nc1ccc(Oc2ccccc2)cc1 | 3.13% |
| CCC(O)CNc1nc(-n2nc(C)cc2C)nc2sc3c(c12)CC(C)(C)OC3 (stereo unspecified) | -11.2% |
| COc1ccc(CCNC(=O)C(=O)NCC2OCCN2S(=O)(=O)c2ccc(OC)c(C)c2)cc1 (stereo unspecified) | 2.43% |
| CCn1c(SCC(=O)N(C)C2CCS(=O)(=O)C2)nnc1-c1cccs1 (stereo unspecified) | -0.571% |
| COCCOC1CCN(C(=O)c2ccc(OC)c(OC3CCN(C(C)C)CC3)c2)CC1 | 3.86% |
| O=C(/C(=C/c1cccc(Cl)c1)c1nc2ccccc2[nH]1)c1ccccc1 | 37.9% |
| CCOC(=O)NC(=O)/C(C#N)=C\c1ccccc1 | -2.62% |
| CC1(c2ccc(Cl)cc2)NC(=O)N(CC(=O)c2ccc3c(c2)OCO3)C1=O (stereo unspecified) | 1.96% |
| COC(=O)c1cc(C(=O)NC(C)C2CC3CCC2C3)cc([N+](=O)[O-])c1 (stereo unspecified) | -13% |
| COc1c(O)cc2oc(-c3ccc(O)c(O)c3)cc(=O)c2c1O | 69.1% (active) and 69% (active) |
| Cc1cccc(-n2c(C)cc(/C=N/NC(N)=S)c2C)c1 | -4.48% |
| Cc1ccc2c(c1)N(CC(=O)N(Cc1ccccn1)Cc1ccco1)C(=O)C(C(C)C)O2 (stereo unspecified) | 33.8% (active) |
| CCOC(=O)CSc1nnc(CNc2ccc(F)cc2)o1 | -20.4% |
| CCN(CC)c1ccc2c(Nc3ccccc3)c(C=O)c(=O)oc2c1 | 29.5% |
| c1cnc(Nc2nc(-c3ccc4ccccc4c3)cs2)nc1 | 154% (active) |
| COC(C(=O)Nc1ccc(C(C)=O)cc1)c1ccccc1 (stereo unspecified) | 10.3% |
| COC(=O)C(=Nc1ccccc1)/C(C(=O)C(=O)N(C)c1ccccc1)=C(\O)c1ccc(Cl)cc1 | 127% (active) |
| CCCn1nc(NC(=O)C(C)C)c2cc3cc(OC)ccc3nc21 | 40.5% |
| CCc1ccc(N(C(=O)c2csnn2)C(C(=O)NC2CCCCC2)c2ccncc2)cc1 (stereo unspecified) | 32.9% |
| CN(C)CCCn1c(=O)n(Cc2ccccc2)c(=O)c2c3c(sc21)CCCCC3 | -7.1% |
| O=C(Nn1cnnc1)c1cc(Cl)ccc1Cl | 7.38% |
| CN(C(=O)CC1C(=O)NCCN1Cc1ccc(F)cc1Cl)C1CCCCC1 (stereo unspecified) | -14.2% |
| O=C(N/N=C\c1ccc(Br)cc1)c1ccc(Cn2cccn2)o1 | 26.8% |

| Structure (SMILES) | inhibition |
| --- | --- |
| CCc1ccc(NC(=O)Cn2ncn3c(cc4ccccc43)c2=O)cc1 | 5.27% |
| Cc1cc(C(=O)NC2CC(C)(C)Cc3c2cnn3-c2ccccc2)n[nH]1 (stereo unspecified) | -14.3% |
| COc1cccc(COc2ccc(N(C)S(=O)(=O)c3ccccc3)cc2)c1 | 26% |
| CCOc1ccc(C(=O)Nc2cccc(SC)c2)cc1 | 47.7% (active) |
| CCOC(=O)/C(C#N)=C\c1c(C)cc(C)c(COC(C)=O)c1C | 30.8% (active) |
| COc1ccc(S(=O)(=O)NNC(=O)Nc2ccc(C)cc2)c(OC)c1 | -5.98% |
| Cc1cc(Br)ccc1NC(=O)c1sc2ncn(CC(=O)N3CCN(c4ccccn4)CC3)c(=O)c2c1C | -6.73% |
| CC1CCN(C(=O)c2ccc3c(=O)n4c(nc3c2)CCCCC4)CC1 | 19.9% |
| CCCCCc1ccc(-c2cn(Cc3ccc4ccccc4c3)nn2)cc1 | -7.01% |
| CCCn1nnnc1NCc1ccc(OC)cc1 | -12.1% |
| Cc1cccc(NC(=S)NCCN(C2CCCCC2)C2CCCC2)c1 | 19.2% |
| COc1ccc(-n2cnnc2SCC(=O)Nc2cccc(S(N)(=O)=O)c2)cc1 | -21.7% |
| O=C(/C=C/Nc1ccccc1)c1cnc(-c2ccccc2)s1 | -10.9% |
| Cc1cnc(C(=O)OCC(=O)N2CCc3ccccc32)cn1 | -4.93% |
| CCc1ccc(NC(=O)NC(C)c2ccc3c(c2)OCO3)cc1 (stereo unspecified) | -6.59% |
| COc1ccc(N(CC(=O)Nc2cc(OC)cc(OC)c2)S(=O)(=O)c2c(C)n[nH]c2C)cc1 | 5.74% |
| CN(C)c1nc(=Nc2cccc(Cl)c2)ss1 | 77% (active) |
| O=C(NCc1cccnc1)Nc1ccccc1F | 19.6% |
| CCOC12CC(C)(C)CC(C)(CC3=C1C(=O)CC(C)(C)C3)C2 (stereo unspecified) | -2.06% |
| COc1ccc(-c2nnc(SCC(=O)c3cccs3)o2)c(OC)c1 | 150% (active) |
| CCOC(=O)c1nc(Nc2ccc(C(=O)OC)cc2)c2ccccc2n1 | 17% |
| COc1cc(OC)c(S(=O)(=O)Nc2ccccc2C(=O)O)cc1S(=O)(=O)Nc1ccccc1C(=O)O | 7.19% |
